Measurements reported in PubChem BioAssay (NCATS).
Several values for one entry are separate records, joined by “and”; a condition that tells them apart may be missing. Identical values can stand only once. Results filed as inconclusive are left out. Activity calls are given as the source filed them. Unless noted, calls come from the whole dose curve; as a rule, active = well fitted curve in the direction sought with a large enough effect; inconclusive = small, poorly fitted or top-dose-only effect, or another doubt; inactive = no such curve, though single readings can be large; an effect the other way counts as inactive or inconclusive.

What was measured:
[1] = AP1 Signaling Pathway (AID 357; active = well fitted curve in either direction with a large enough effect, not every such curve was filed as active;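 note: ME-180 reporter cells stimulated with EGF at its EC50 level; % is set by controls: 0 for no effect and ±100 for the full control effect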); conditions: ME-180 AP-1-bla reporter, EGF-induced, beta-lactamase ratio, 5 h
Outline: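 Titration-series screen for positive or negative modulators of EC50 EGF-induced signaling in ME-180 cells carrying an AP-1-driven beta-lactamase reporter. After 5 hours at 37 degrees Celsius, CCF4 460nm/530nm emission ratio gave %Activity; AC50 values derived.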

[2] = NFAT Signaling Pathway (AID 444; active = well fitted curve in either direction with a large enough effect, not every such curve was filed as active;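 note: carbachol stimulus at about its EC50 of 1 µM final; % is set by controls: 0 for no effect and ±100 for the full control effect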); conditions: Jurkat NFAT-bla M1, carbachol, beta-lactamase ratio, 5 h
Outline: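 Jurkat cells with NFAT-driven β-lactamase reporter and co-expressed M1 receptor, stimulated with carbachol (final 1 uM, ~EC50), compound titration, 5 h at 37 °C. CCF4 loaded 1 h at RT; 460/530 nm ratio gave %activity and AC50.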

[3] = Stat Signaling Pathway (AID 446; active = well fitted curve in either direction with a large enough effect, not every such curve was filed as active;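 note: ME-180 cervical cancer cells given 40 pM IL-6 alongside compound; SIE-controlled beta-lactamase reporter measured as 460/530 nm FRET emission ratio; % is set by controls: 0 for no effect and ±100 for the full control effect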); conditions: ME-180 (cervical carcinoma) SIE beta-lactamase reporter, IL-6 stimulated, 5 h
Outline: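 IL-6/STAT signaling read in ME-180 cells via an SIE beta-lactamase reporter. Stimulus was 40 pM IL-6 (its AC50) for 5 hrs, so both activation and inhibition register.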

[4] = target: Mitogen-activated protein kinase 10 (Mus musculus) (UniProt Q61831); experiment: JNK3 AlphaScreen Assay (AID 530; active = well fitted curve in either direction with a large enough effect, not every such curve was filed as active;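 note: kinase came from lysate of stimulated human HepG2 cells; signal reports phosphorylation of biotinylated GST-cJun 1-79 at Ser73 with 10 µM ATP; % is set by controls: 0 for no effect and ±100 for the full control effect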)
Outline: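 qHTS format: compounds tested as titrations against IL-1beta/TNF-alpha-activated HepG2 lysate JNK3 with biotin-GST-cJun substrate and 10 uM ATP at room temperature. Loss of anti-phospho-cJun AlphaScreen signal indicates inhibition.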

[5] = target: 3',5'-cyclic-AMP phosphodiesterase 4B (Homo sapiens) (UniProt Q07343); experiment: qHTS Assay for Inhibitors of PDE-IV (AID 607; active = well fitted activation curve with a large enough effect in the main read-out, with a control signal flat, not every such curve was filed as active; note: % of control where 0% means no effect)
3',5'-cyclic-AMP phosphodiesterase 4B (Homo sapiens), sequence (Q07343 whole entry, looked up): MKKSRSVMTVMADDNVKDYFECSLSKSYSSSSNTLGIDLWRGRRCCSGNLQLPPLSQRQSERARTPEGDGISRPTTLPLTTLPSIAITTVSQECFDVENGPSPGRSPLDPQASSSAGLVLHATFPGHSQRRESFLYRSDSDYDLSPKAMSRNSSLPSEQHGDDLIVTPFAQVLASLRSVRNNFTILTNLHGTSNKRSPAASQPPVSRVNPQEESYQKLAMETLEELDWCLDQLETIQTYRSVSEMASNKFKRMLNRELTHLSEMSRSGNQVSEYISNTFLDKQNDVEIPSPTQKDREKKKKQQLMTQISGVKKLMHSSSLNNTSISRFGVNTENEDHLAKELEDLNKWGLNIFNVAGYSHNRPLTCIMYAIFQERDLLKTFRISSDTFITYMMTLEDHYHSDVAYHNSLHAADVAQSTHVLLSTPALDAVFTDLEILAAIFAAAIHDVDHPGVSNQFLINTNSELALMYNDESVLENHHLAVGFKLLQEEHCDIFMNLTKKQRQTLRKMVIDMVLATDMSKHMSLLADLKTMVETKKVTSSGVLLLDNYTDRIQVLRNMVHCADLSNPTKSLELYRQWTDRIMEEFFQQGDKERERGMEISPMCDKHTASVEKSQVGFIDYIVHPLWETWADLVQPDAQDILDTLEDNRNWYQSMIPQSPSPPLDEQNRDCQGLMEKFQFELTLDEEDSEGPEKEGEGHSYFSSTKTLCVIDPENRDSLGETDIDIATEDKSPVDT
Outline: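 Live HEK293 cells with a modified cyclic nucleotide-gated (CNG) channel report intracellular cAMP via membrane-potential dye fluorescence (ex 535/em 590 nm). Endogenous PDE-IV was targeted. Compounds were tested at up to 22.9 uM final; RO 20-1724 100 uM served as control.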

[6] = target: Guanine nucleotide-binding protein G(i) subunit alpha-1 (Homo sapiens) (UniProt P63096); experiment: qHTS Assay for Inhibitors of RGS12 GoLoco Motif Activity (Green Fluorophore) (AID 879);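 note: 0% = labeled peptide with Gαi1 and full inhibition = labeled peptide alone without protein; negative values mean loss of peptide binding seen as reduced polarization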
Guanine nucleotide-binding protein G(i) subunit alpha-1 (Homo sapiens), sequence (P63096 whole entry, looked up): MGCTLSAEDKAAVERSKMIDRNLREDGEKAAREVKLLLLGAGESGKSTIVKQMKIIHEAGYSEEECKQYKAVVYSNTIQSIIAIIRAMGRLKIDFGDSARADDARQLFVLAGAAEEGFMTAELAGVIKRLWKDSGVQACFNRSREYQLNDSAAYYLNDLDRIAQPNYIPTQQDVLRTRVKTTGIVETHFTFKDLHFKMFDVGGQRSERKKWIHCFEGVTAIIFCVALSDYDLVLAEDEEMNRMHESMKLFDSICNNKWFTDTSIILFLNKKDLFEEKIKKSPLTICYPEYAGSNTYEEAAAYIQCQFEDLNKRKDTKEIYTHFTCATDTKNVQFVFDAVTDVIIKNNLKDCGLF
Outline: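 Fluorescence polarization assay: 50 nM Gαi1 with 10 nM FITC-labeled RGS12 GoLoco peptide in 10 mM Tris pH 7.5, 150 mM NaCl, 0.1 mM GDP, 0.05% NP40, 10 min at room temperature with compound.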

[7] = target: Muscarinic acetylcholine receptor M1 (Rattus norvegicus) (UniProt P08482); experiment: qHTS Assay for Antagonists of Acetylcholine Muscarinic M1 Receptor: Measurement of IP-One Response (AID 944); note: nearly all actives have a fitted effect of over 75% in size
Muscarinic acetylcholine receptor M1 (Rattus norvegicus), sequence (P08482 whole entry, looked up): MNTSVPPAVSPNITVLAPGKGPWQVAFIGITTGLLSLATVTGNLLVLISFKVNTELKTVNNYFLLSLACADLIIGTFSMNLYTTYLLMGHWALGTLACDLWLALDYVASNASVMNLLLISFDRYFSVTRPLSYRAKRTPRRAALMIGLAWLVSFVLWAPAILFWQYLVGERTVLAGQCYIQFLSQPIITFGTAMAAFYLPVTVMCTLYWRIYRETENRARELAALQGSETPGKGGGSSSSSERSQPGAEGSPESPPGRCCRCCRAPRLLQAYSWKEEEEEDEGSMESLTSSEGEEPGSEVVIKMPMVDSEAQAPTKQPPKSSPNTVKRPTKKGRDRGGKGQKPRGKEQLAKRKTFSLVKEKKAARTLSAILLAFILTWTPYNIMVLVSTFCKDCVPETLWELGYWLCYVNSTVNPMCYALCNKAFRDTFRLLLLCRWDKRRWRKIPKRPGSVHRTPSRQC
Outline: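 CHO cells expressing rat M1 receptor, recovered overnight, were pre-incubated 10 min with compound, then stimulated 30 min with carbachol at EC80 (200 nM) in LiCl-containing buffer, pH 7.4. IP1 accumulation was read by HTRF (620/665 nm).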

[8] = target: Pyruvate kinase (Leishmania mexicana) (UniProt Q27686); experiment: qHTS Validation Assay for Inhibitors of Leishmania Mexicana Pyruvate Kinase (AID 945);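 note: 0% = DMSO only neutral control wells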
Pyruvate kinase (Leishmania mexicana), sequence (Q27686 2-499 E452W): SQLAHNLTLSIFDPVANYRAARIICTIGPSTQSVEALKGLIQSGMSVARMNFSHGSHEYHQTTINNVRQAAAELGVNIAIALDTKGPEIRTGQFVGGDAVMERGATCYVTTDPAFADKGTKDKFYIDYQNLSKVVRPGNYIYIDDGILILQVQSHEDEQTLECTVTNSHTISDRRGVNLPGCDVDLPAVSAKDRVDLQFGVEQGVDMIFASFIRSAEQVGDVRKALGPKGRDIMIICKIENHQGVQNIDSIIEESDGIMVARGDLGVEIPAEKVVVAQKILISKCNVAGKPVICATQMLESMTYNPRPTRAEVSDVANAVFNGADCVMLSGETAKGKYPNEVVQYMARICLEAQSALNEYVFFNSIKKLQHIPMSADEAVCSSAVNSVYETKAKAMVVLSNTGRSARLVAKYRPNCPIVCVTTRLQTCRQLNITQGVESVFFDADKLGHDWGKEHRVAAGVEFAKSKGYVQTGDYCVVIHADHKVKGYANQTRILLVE
Outline: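 Eight-point qHTS titrations; enzyme 0.2 nM LmPYK (E451W mutant); substrates 0.5 mM PEP, 0.1 mM ADP; 7 mM MgCl2; 1 h room temperature; PKLight luminescence normalized to neutral control.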

[9] = target: Pyruvate kinase PKM (Homo sapiens) (UniProt P14618); experiment: qHTS Assay for Activators of Human Muscle Pyruvate Kinase (AID 954; active = well fitted curve in the direction sought with a large enough effect, not every such curve was filed as active;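 note: 0% = uninhibited enzyme and -100% = no enzyme or full thiadiazolimine inhibition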)
Pyruvate kinase PKM (Homo sapiens), sequence (P14618 whole entry, looked up): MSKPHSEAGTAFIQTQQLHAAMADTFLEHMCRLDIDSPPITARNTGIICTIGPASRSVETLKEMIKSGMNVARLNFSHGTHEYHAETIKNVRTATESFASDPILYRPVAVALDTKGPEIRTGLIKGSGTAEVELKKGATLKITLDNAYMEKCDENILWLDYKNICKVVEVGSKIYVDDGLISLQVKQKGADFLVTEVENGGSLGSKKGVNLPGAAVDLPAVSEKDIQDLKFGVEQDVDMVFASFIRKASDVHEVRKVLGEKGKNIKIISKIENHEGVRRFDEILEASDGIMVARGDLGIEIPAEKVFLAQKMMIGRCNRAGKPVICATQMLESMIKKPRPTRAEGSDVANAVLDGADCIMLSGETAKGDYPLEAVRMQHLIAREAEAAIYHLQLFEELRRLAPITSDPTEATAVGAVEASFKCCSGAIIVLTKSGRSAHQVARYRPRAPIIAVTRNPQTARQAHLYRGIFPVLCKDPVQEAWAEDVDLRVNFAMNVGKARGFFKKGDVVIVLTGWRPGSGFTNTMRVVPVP
Outline: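 Enzyme was run at intermediate activity so both inhibitors and activators could be detected. ATP formed from ADP and PEP by 0.1 nM human PKM2 during a 1 h room-temperature incubation was quantified by coupled luciferase luminescence.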

[10] = target: Alpha-galactosidase A (Homo sapiens) (UniProt P06280); experiment: Counterscreen for Glucocerebrosidase Inhibitors: qHTS Assay for Human alpha-Galactosidase at pH 4.5 (AID 992); note: 0% is about no effect
Alpha-galactosidase A (Homo sapiens), sequence (P06280 whole entry, looked up): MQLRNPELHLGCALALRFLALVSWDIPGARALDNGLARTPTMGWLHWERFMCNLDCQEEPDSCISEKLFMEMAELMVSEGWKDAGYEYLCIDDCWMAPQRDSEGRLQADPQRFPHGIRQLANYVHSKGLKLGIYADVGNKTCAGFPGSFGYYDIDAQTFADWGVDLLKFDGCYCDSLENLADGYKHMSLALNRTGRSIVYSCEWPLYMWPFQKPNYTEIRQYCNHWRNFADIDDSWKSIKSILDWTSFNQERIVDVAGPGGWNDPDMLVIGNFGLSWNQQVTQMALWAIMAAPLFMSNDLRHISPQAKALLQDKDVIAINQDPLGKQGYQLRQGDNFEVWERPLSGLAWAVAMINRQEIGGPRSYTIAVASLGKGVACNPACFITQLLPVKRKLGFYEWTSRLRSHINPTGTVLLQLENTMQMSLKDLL
Outline: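 Read-out is 4-methylumbelliferone fluorescence (365 nm excitation, 440 nm emission) after a pH 10 NaOH/glycine stop. Reactions held 2 nM enzyme and 80 uM substrate at pH 4.5 for 20 min at room temperature.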

[11] = target: alpha-glucosidase (Oryza sativa, rice) (UniProt Q653V4); experiment: Counterscreen for Glucocerebrosidase Inhibitors: qHTS Assay for Rice alpha-Glucosidase at pH 5.0 (AID 997);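 note: 0% = full activity with enzyme and -100% = basal without enzyme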
Outline: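 Rice alpha-glucosidase (4 nM final) with 400 uM 4-methylumbelliferyl-alpha-D-glucopyranoside in citrate buffer pH 5.0, 20 min at room temperature, stopped at pH 10; fluorescence 365/440 nm, compounds 0.7 nM–77 uM, AC50 from Hill fits.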

[12] = qHTS Assay for Lipid Storage Modulators (AID 1519; calls by dose curve); conditions: Drosophila S3 cells, BODIPY lipid droplet/cell ratio, laser cytometry, cells loaded with oleic acid
Outline: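 Cells seeded at 5,000 per well were treated with compounds over a concentration series and loaded with oleic acid (400 uM, as added). Lipid droplet fluorescence (488 nm excitation, 500-530 nm channel) was read by laser-scanning cytometry and normalized to 20 uM Triacsin C.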

[13] = target: DNA repair nuclease/redox regulator APEX1 (Homo sapiens) (UniProt P27695); experiment: qHTS Validation Assay for Inhibitors of the Human Apurinic/apyrimidinic Endonuclease 1 (APE1) (AID 1705)
DNA repair nuclease/redox regulator APEX1 (Homo sapiens), sequence (P27695 whole entry, looked up): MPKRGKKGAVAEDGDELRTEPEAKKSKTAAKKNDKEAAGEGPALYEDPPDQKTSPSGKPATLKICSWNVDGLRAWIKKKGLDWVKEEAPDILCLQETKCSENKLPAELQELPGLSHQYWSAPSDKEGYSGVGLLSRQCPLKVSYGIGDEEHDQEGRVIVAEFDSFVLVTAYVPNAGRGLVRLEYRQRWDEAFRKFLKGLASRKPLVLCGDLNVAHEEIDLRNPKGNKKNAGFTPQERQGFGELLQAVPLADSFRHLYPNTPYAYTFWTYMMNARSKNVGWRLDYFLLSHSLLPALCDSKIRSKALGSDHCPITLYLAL
Outline: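 qHTS, 1536-well. APE1 + cpd 15 min RT → 50 nM TAMRA/BHQ-2 THF-abasic dsDNA substrate → kinetic fluorescence, 3 reads/60 s; delta(read3−read1) = reaction progress. No-enzyme buffer = negative control.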

[14] = Counterscreen for APE1 Inhibitors: Fluorescent Dye Displacement Validation Assay (AID 1707);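 note: plate controls were ThO with dsDNA and no compound for no effect and ThO without dsDNA for full effect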
Outline: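 ThO 250 nM + dsDNA 50 nM (THF abasic site, 5'-TAMRA), Tris-HCl pH7.5/50mM NaCl/2 mM MgCl2/0.01% Tween-20; compounds pin-transferred; ex 480/em 540 nm endpoint. Neutral = no compound; no-DNA ThO wells = negative control.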

[15] = qHTS for differential inhibitors of proliferation of Plasmodium falciparum line GB4 (AID 1816); conditions: Potency: Plasmodium falciparum GB4 proliferation inhibition;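 note: potency is the fitted concentration of half-maximal effect; parasite growth measured after 72 h incubation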
[16] = qHTS for differential inhibitors of proliferation of Plasmodium falciparum line 3D7 (AID 1876); note: potency is the fitted concentration of half-maximal effect
[17] = qHTS for differential inhibitors of proliferation of Plasmodium falciparum line D10 (AID 1877);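 note: potency is the fitted concentration of half-maximal effect; parasites grown with compound for 72 h before DNA staining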
[18] = qHTS for differential inhibitors of proliferation of Plasmodium falciparum line Dd2 (AID 1882); conditions: Potency: Plasmodium falciparum Dd2 proliferation inhibition; note: potency is the fitted concentration of half-maximal effect; nearly all actives have a fitted effect of over 65% in size
Outline: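 SYBR Green I DNA fluorescence read-out, ex 485/em 535 nm. Signals were normalized to 0.29 uM artemisinin and DMSO wells, then corrected using vehicle-only plates flanking each stack. Parasite growth ran 72 h in erythrocytes before lysis.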

[19] = qHTS for differential inhibitors of proliferation of Plasmodium falciparum line W2 (AID 1883); conditions: Potency: Plasmodium falciparum W2 proliferation inhibition;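 note: potency is the fitted concentration of half-maximal effect; parasites grown with compound for 72 h before lysis and staining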
[20] = qHTS for differential inhibitors of proliferation of Plasmodium falciparum line HB3 (AID 1886); conditions: Potency: Plasmodium falciparum HB3 proliferation inhibition;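 note: potency is the fitted concentration of half-maximal effect; parasites grown with compound for 72 h before SYBR Green readout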
[21] = target: Ferritin light chain (Equus caballus) (UniProt P02791); experiment: qHTS Validation Assay for Identification of Novel General Anesthetics (AID 2323); note: % is set by controls: 0 for no effect and ±100 for the full control effect
Ferritin light chain (Equus caballus), sequence (P02791 2-175 limits assumed): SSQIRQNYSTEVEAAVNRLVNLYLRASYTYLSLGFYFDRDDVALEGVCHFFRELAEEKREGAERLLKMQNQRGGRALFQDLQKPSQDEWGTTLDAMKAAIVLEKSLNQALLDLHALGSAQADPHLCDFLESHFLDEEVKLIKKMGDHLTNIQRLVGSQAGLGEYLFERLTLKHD
Outline: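 Fluorescence at 535 nm (excitation 380 nm) reported loss of 1-AMA binding to horse-spleen apoferritin (10 uM) in PBS with 50% saturated 1-aminoanthracene, after 10 min room-temperature incubation with compound; values from Hill fits of normalized response.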

[22] = target: ATP-dependent DNA helicase Q1 (Homo sapiens) (UniProt P46063); experiment: qHTS Validation Assay for Inhibitors of RecQ-Like Dna Helicase 1 (RECQ1) (AID 2353);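 note: plate controls were DMSO vehicle for no effect and enzyme-free control for full effect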
ATP-dependent DNA helicase Q1 (Homo sapiens), sequence (P46063 whole entry, looked up): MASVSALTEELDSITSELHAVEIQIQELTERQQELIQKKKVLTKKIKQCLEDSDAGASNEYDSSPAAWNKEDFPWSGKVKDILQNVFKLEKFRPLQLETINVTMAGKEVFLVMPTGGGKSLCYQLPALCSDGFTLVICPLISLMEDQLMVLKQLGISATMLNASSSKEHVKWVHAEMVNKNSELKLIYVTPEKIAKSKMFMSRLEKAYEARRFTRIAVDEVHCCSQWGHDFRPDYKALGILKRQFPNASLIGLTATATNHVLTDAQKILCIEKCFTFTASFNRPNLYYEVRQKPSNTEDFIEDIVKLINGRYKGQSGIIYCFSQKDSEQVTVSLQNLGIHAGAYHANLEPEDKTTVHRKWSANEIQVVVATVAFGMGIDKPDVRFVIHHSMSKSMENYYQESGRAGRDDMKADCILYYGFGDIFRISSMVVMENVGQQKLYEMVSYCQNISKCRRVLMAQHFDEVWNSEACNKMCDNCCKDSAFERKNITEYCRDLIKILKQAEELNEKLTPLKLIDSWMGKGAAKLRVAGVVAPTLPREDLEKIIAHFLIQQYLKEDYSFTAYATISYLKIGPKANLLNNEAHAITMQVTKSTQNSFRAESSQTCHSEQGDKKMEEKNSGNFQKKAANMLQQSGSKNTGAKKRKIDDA
Outline: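 50 nM RECQ1T1 preincubated 15 min with compound in Tris pH 8.0 buffer with MgCl2, DTT, Tween-20 and 2.5 ug/ml poly(dI-dC); started with 200 nM TAMRA/BHQ-2 forked duplex and 2 mM ATP. Unwinding read as fluorescence (525/598 nm), two reads 2 h apart.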

[23] = target: RecQ-like DNA helicase BLM (Homo sapiens) (UniProt P54132); experiment: qHTS Validation Assay for Inhibitors of Bloom's syndrome helicase (BLM) (AID 2364);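 note: plate controls were DMSO vehicle for no effect and enzyme-free control for full effect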
Outline: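 50 nM BLM preincubated 15 min at room temperature with compound in pH 8.0 Tris buffer containing 2.5 ug/ml poly(dI-dC); started with 200 nM TAMRA/BHQ-2 forked duplex and 2 mM ATP (final). Unwinding read as TAMRA fluorescence increase, two reads 2 h apart.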

[24] = Validation screen for small molecules that induce DNA re-replication in MCF 10A normal breast cells (AID 463097); note: 0% is about no effect; nearly all actives have a fitted effect of over 60% in size
Outline: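 Image-based qHTS: normal breast cells are incubated with compound for 48 hr, stained with Hoechst, and scanned for total nuclear fluorescence. Compounds raising the fraction of nuclei with elevated DNA content count as re-replication inducers.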

[25] = Quantitative high throughput screen for delayed death inhibitors of the malarial parasite plastid, 96 hour incubation (AID 488745); note: potency is the fitted concentration of half-maximal effect; nearly all actives have a fitted effect of over 70% in size
Outline: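 P. falciparum carrying an integrated firefly luciferase reporter, grown in erythrocytes (2% hematocrit, 0.1% parasitemia final) in RPMI 1640/0.5% Albumax, was exposed to compound for 96 h (two generations) at 37 C, 5% CO2. Luminescence decrease indicated growth inhibition.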

[26] = Quantitative high throughput screen for delayed death inhibitors of the malarial parasite plastid, 48 hour incubation (AID 488752); note: potency is the fitted concentration of half-maximal effect; nearly all actives have a fitted effect of over 65% in size
Outline: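 Erythrocytes infected with P. falciparum carrying an integrated firefly luciferase reporter (2% hematocrit, 0.1% parasitemia final) were exposed to compounds in RPMI 1640/0.5% Albumax for 48 h at 37 C, 5% CO2. Growth inhibition was scored as reduced luminescence.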

[27] = target: Thyrotropin receptor (Homo sapiens) (UniProt P16473); experiment: qHTS Assay for Antagonists of the Thyroid Stimulating Hormone Receptor (AID 488980); note: 0% is about no effect
Outline: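 Readout is cAMP by HTRF competition between cellular cAMP and cAMP-d2 for a cryptate-labelled antibody. Antagonism was assessed in TSHR-transfected HEK293 cells stimulated with 4 nM TSH (EC80, final) in the presence of RO 20-1724.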

[28] = target: Thyrotropin-releasing hormone receptor (Homo sapiens) (UniProt P34981); experiment: qHTS for Small Molecule Agonists and Allosteric Enhancers of Human TRH Receptor: Validation Screen for Agonists (AID 493127;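 active = calcium activation more than 3 SD above the typical response in the agonist read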;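 note: intracellular calcium rise by fluo-8 fluorescence before TRH EC20 addition; 0% is about no effect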); conditions: TRH receptor agonist cell assay; at 2 µM; stronger effect = higher value
Thyrotropin-releasing hormone receptor (Homo sapiens), sequence (P34981 whole entry, looked up): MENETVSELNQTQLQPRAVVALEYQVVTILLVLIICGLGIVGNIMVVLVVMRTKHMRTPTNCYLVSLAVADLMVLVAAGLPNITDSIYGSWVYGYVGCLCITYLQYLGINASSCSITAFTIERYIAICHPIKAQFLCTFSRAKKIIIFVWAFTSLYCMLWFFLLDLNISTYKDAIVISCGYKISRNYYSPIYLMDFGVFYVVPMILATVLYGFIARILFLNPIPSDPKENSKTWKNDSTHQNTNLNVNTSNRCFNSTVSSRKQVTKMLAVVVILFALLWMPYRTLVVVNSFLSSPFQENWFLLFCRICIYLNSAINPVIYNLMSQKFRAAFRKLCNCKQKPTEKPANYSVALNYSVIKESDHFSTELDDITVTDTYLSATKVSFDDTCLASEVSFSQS
Outline: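 TRHR-expressing cells were plated overnight in serum-containing medium, then loaded with fluo-8 calcium dye at room temperature for 30 min–1.5 h. After a 10 s baseline, compound was pin-transferred and calcium fluorescence (ex 480/em 530) read kinetically for agonist response.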

[29] = target: Galactokinase (Homo sapiens) (UniProt P51570); experiment: qHTS Validation Assay for Inhibitors of Human Galactokinase (GALK) (AID 493189); note: 0% is about no effect
Galactokinase (Homo sapiens), sequence (P51570 whole entry, looked up): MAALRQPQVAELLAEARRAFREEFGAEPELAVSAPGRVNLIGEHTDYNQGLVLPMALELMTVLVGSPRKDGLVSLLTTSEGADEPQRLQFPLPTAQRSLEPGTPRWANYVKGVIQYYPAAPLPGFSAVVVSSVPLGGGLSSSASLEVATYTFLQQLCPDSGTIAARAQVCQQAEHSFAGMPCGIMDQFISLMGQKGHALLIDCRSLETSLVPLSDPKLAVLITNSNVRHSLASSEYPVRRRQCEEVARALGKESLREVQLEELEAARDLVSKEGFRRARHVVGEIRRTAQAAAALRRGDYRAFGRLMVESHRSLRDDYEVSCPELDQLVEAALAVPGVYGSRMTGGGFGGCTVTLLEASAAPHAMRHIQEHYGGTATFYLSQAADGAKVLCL
Outline: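 5 nM GALK / 100 uM galactose / 35 uM ATP, 20 mM HEPES pH8.0, 5 mM MgCl2, 60 mM NaCl, 1 mM DTT, 0.01% BSA (final). RT 1 h; Kinase-Glo Plus luminescence.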

CCCNC[C@H](O)COc1ccccc1C(=O)CCc1ccccc1
-13.7% and -51.9%: max response ([12]; measured here: lipid channel max response)
inactive: activity change, negative = inhibition ([1]; at 17.2 µM (top of the series)) 6.84% | activity change, negative = inhibition ([1]; at 38 µM (top of the series)) 18.1% and 7.01% | activity change, negative = inhibition ([2]; at 17.2 µM (top of the series)) 3.46% | activity change, negative = inhibition ([2]; at 38 µM (top of the series)) 1.4% and 9.3% | activity, negative = inhibition ([3]; at 17.2 µM (top of the series)) -4.64% | activity, negative = inhibition ([3]; at 38 µM (top of the series)) -19.1% and -13.3% | outcome [4] | Potency [5] | outcome [6] | Potency [7] | Potency [8] | outcome [9] | outcome [10] | outcome [11] | activity change, negative = inhibition ([12]; at 25.7 µM (top of the series)) -1.16% | activity change, negative = inhibition ([12]; at 57.5 µM (top of the series)) -2.08% | Potency [13] | Potency [14] | outcome [21] | Potency [22] | Potency [23] | outcome [24] | outcome [27] | activation [28] 3.19% | outcome [29]
-11.4% and -51.8%: max response ([12]; measured here: cell count channel max response)
active: Potency [15] 316 nM | Potency [16] 891 nM | Potency [17] 2000 nM | Potency [18] 1120 nM | Potency [19] 282 nM | Potency [20] 1120 nM | Potency [25] 2620 nM | Potency [26] 2080 nM
